Structures are written as SMILES. Several values for one entry are separate records, joined by “and”; a condition that tells them apart may be missing. Equal values may be shown once. About 1,200 (0.35%) of roughly 340,000 compounds were called active. The full list was thinned out, with actives kept by preference. Unmarked numbers belong to inactive results. Cut-off read from the data, not from the text of the source: active = inhibition above about 52%; inactive = the rest.

The nature of this experiment: suppresses PrP 5' UTR mRNA reporter expression (AID 488862). Note: 0 = median of the neutral control wells. Particulars: cell-based PrP 5' UTR mRNA reporter, plate reader; hits give high values; concentration not given here.
On to `CC(=O)Nc1ccc(C(=O)Nc2cc(S(=O)(=O)N3CCOCC3)ccc2N2CCOCC2)cc1`, for which the inhibition is 2.41%.

On to `CC(C)C(C)NC(=O)COc1nc2ccccc2nc1N(C)C1CCCCC1` (configuration not stated), for which the inhibition was -28.4%.

On to `CCOC(=O)c1cnc(-n2nc(C)cc2C)nc1NNc1cc(C)nc(-c2ccccc2)n1`, for which the inhibition was 33.9%.

`CC(C)C(NC(=O)OCc1ccccc1)C(=O)OCC(=O)N1C(C)CCCC1C` (configuration not stated): the inhibition was -20.8%.

Take `CCCOC(=O)c1[nH]c2c(c1C)C(=O)CC(c1cccs1)C2` (configuration not stated): the inhibition is 60.4% (active).

In the case of `CC1CCCCN1CCCNc1ccc(C(CC(N)=O)NC(=O)c2ccccc2)cc1[N+](=O)[O-]` (configuration not stated), the inhibition was -27.6%.

On to `CCCCNS(=O)(=O)CCNCc1ccccc1OC`, for which the inhibition was 60.7% (active).

As for `CCCCn1c(N)c(N(CC(C)C)C(=O)c2cnc(C)cn2)c(=O)[nH]c1=O`, the inhibition is -37.8%.

With `COC(=O)N1CN(C(=O)OC)CN(C(=O)OC)C1`, the inhibition was -16.8%.

As to `O=C(O)c1cccnc1NC1CCCC1`, the inhibition was -17.1%.

With `CCN(CCn1cccn1)C(=O)CC1C(=O)NCCN1Cc1cccc(OC)c1OC` (configuration not stated), the inhibition was -9.29%.

On to `O=c1c2ccccc2cnn1Cc1n[nH]c(=S)n1-c1ccccc1F`, for which the inhibition was -33.3%.

For `Cc1ccc(-n2c(-c3ccc(Cl)cc3)n[nH]c2=S)cc1`, the inhibition was -0.525%.

In the case of `COc1ccc(NS(=O)(=O)c2ccc3oc(SCC(N)=O)nc3c2)cc1`, the inhibition is -11.7%.

As to `Oc1ccc(N2CCN(C(=S)NCc3ccccc3)CC2)cc1`, the inhibition is 87.9% (active).

On to `CCCOc1ccccc1C1CC(=O)Nc2cc3c(cc21)OCO3` (configuration not stated), for which the inhibition was -21.5%.

Consider `COc1ccc(C(C)=O)cc1CSc1nc2nc(C)cc(C)n2n1`, for which the inhibition was 3.27%.

For `C[C@]12CCC3C(CC[C@H]4[C@H](O)[C@H](O)CC[C@]34C)C1CCC2=O` (some centres not stated), the inhibition is -23.5%.

For `CC(C)(C)c1ccc(OC2=CS(=O)(=O)c3ccccc32)cc1`, the inhibition was -61.3%.

Take `O=[N+]([O-])c1ccc(NC(=S)N2CCN(c3ccccn3)CC2)cc1`: the inhibition is -31.5%.

Consider `COc1ccc(C(=O)Nc2cccc(NC(=O)c3ccc(OC)cc3OC)n2)c(OC)c1`, for which the inhibition is -7.03%.

On to `c1ccc(-n2ncc(-c3nn[nH]n3)n2)cc1`, for which the inhibition was -12.7%.

With `CCc1cc2c(N3CCN(c4nnc(CC)s4)CC3)ncnc2s1`, the inhibition was 2.26%.

Regarding `Cc1ccc(Cc2cnc(N)s2)o1`, the inhibition was -14.5%.

Turning to `O=C(COC(=O)C1CCCCC1)Nc1ccc([N+](=O)[O-])cc1`, the inhibition was 5.99%.

As to `O=C(CN1C2CCC1CC(NC(=O)C1CC1)C2)NCc1ccccc1` (configuration not stated), the inhibition is -21.6%.

Regarding `COc1ccc(OC)c(Cc2nnc(CCC(=O)NC3CCCC3)o2)c1`, the inhibition is 0.259%.

Take `CC(C)c1ccc(/C=C/C(=O)NCCCN2CCOCC2)cc1`: the inhibition is -9.62%.

In the case of `CCc1nn(CCCN2CCN(c3cccc(Cl)c3)CC2)c(=O)n1CCOc1ccccc1`, the inhibition was -17.3% and 2.12%.

Take `N#C/C=C\Oc1ccc(Cl)cc1N`: the inhibition is -13%.

In the case of `Cc1ccccc1N1C(=O)C2ON(c3ccccc3)C(c3ccncc3)C2C1=O` (configuration not stated), the inhibition is -40.3%.

As for `Brc1ccc2ncnc(NCc3cccnc3)c2c1`, the inhibition is 12.1%.

Consider `COc1cc(SC)ccc1C(=O)Nc1nc(C)cs1`, for which the inhibition was 87% (active).

Consider `Cc1cc(O)c(C(=O)/C=C/c2c(F)c(F)c(F)c(F)c2F)c(=O)o1`, for which the inhibition was 8.81%.

As for `COc1cc(C=NNC(=O)c2cccnc2)ccc1OC(=O)c1ccccc1F`, the inhibition is -15.7%.

For `O=C(Nc1ccc2c(c1)OCO2)C1CC1(Cl)Cl` (configuration not stated), the inhibition is -8.25%.

As to `CS(=O)(=O)N1CCN(C(=O)c2cc3ccccc3oc2=O)CC1`, the inhibition is -9.85%.

With `CN(c1ccc2nc3ccccc3c(=O)n2n1)C1CCCCC1`, the inhibition is 78.1% (active).

With `COc1cc(NS(=O)(=O)c2ccc(NC(=S)NC(=O)c3ccccc3)cc2)nc(OC)n1`, the inhibition is 1.17%.

For the compound `COc1ccc(-c2nc(-c3ccccc3)no2)c(OC)c1`, the inhibition was 66.6% (active).

As for `CS(=O)(=O)N(CC(=O)N1CCOCC1)c1ccc2c3c(cccc13)CC2`, the inhibition is -19.4%.

On to `CC1=C(C)CC(C(=O)NNC(=O)c2ccccc2O)C(C(=O)O)C1` (configuration not stated), for which the inhibition was -11.4%.

Regarding `C=C(C)CSc1nc(N)c2c3c(sc2n1)CCC3`, the inhibition was -92.1%.

For the compound `Cc1c(CN2CCCC(C(=O)c3cccc(Cl)c3)C2)c(=O)n(-c2ccccc2)n1C` (configuration not stated), the inhibition is -12.1%.

Consider `CC(=O)N1CCc2cc(S(=O)(=O)Nc3ccccc3N3CCN(C)CC3)ccc21`, for which the inhibition is -36.7%.

In the case of `CCOc1ccc(CN(Cc2ccco2)C(c2cccs2)c2nnnn2C(C)(C)C)cc1` (configuration not stated), the inhibition is -13.3%.

For `NC(=O)c1oc2ccccc2c1NC(=O)CS(=O)(=O)c1ccccc1`, the inhibition is 10.2%.

Consider `CCCc1ccc(OCC(O)CN2CCN(CCO)CC2)cc1` (configuration not stated), for which the inhibition is -4.25%.

In the case of `C/C(=N\NC(=O)c1cc2c(s1)CCC(C)C2)c1cccnc1` (configuration not stated), the inhibition is 55.4% (active).

Take `COc1ccc(C(=O)Nc2cc(C)c(NC(=O)c3ccccc3OC)cn2)cc1`: the inhibition was -9.89%.

As to `COc1ccc(C(=O)COC(=O)C(O)c2ccccc2)c(OC)c1` (configuration not stated), the inhibition is -34.1%.

Turning to `CC(C)(C)C1CCc2c(sc3nc(SCC(N)=O)nc(N)c23)C1` (configuration not stated), the inhibition is 67.4% (active).

`O=C(CSc1cccc[n+]1[O-])NCCCc1ccccc1`: the inhibition is -19.4%.

In the case of `NC(N)=Nc1nc(-c2ccccc2)c2cc(Cl)ccc2n1`, the inhibition is -17.4%.

For the compound `O=C(O)CCCCCNc1ncnc2ccc(Br)cc12`, the inhibition is 6.38%.

As to `Cn1c(SCC(=O)NC2CCCCC2)nnc1-c1cc2ccccc2o1`, the inhibition is -18.5%.

As for `Cc1cccc([C@@H]2[C@@H]3C(=O)N(Cc4ccccc4)C(=O)[C@@H]3[C@]3(C)C(=O)N(c4ccc(Br)cc4)C(=O)N23)c1`, the inhibition was -3.38%.

Take `COc1ccc(C23NCCN2C(=O)c2ccccc23)cc1` (configuration not stated): the inhibition was -5.86%.

On to `Cc1ccsc1C(=O)OCC(=O)Nc1cccc(F)c1`, for which the inhibition is -13.8%.

In the case of `Nc1ccc(OCC(O)C[n+]2ccc(CCS(=O)(=O)[O-])cc2)cc1` (configuration not stated), the inhibition is 78.9% (active).

Regarding `C=CCOc1ccc(/C=C2\SC(=S)N(CCC(=O)O)C2=O)cc1`, the inhibition was 79.7% (active).

In the case of `Cc1noc(C)c1S(=O)(=O)Nc1ccc(C(=O)N2CCN(c3ccc(F)cc3)CC2)cc1`, the inhibition was 44.2%.

With `COC1C(O)C(C)OC(OC2CCC3(C=O)C(CCC4C3CCC3(C)C(C5=CC(=O)OC5)CCC43O)C2)C1O` (configuration not stated), the inhibition was 89.8% (active).

Take `O=C(c1ccc2c(c1)C(=O)N(Cc1ccncc1)C2=O)N1CCN(S(=O)(=O)c2ccc(OC(F)(F)F)cc2)CC1`: the inhibition is -12.7%.

On to `O=C(Nc1ccc([N+](=O)[O-])cc1)OCCc1ccccn1`, for which the inhibition was -55.9%.

For `COC(=O)C1C(=O)c2c([nH]c(C(=O)OCCSC)c2C)CC1C` (configuration not stated), the inhibition is -51.7%.

For `CCCCSCCCNC(=O)C1CCC(CNS(=O)(=O)c2ccc(NC(C)=O)cc2)CC1` (configuration not stated), the inhibition was -21.5%.

For `O=C(CCn1c(=O)oc2ccccc21)Nc1ccon1`, the inhibition is -14.3%.

`O=C1/C(=C/c2ccc(F)cc2)SC(=S)N1CCCC(=O)N1CCCCC1CCO` (configuration not stated): the inhibition is -14.7%.

`CCOC(=O)N1CCN(C(=O)COCc2cc(-c3ccc4c(c3)OCO4)on2)CC1`: the inhibition was -11.7%.

For `COc1ccc(NS(=O)(=O)c2ccc(N3CCOCC3)c(NC(=O)/C=C/C(=O)O)c2)cc1`, the inhibition is -1.46%.

Regarding `CN(NC(=O)c1ccccc1F)c1nc(C(F)(F)F)nc2ccccc12`, the inhibition was 61.9% (active).

On to `COc1ccccc1Nc1nnc(SC(C)C(=O)NC2CC2)s1` (configuration not stated), for which the inhibition was 2.27%.

For `CN(C)C(=O)c1cc(Br)ccc1Cl`, the inhibition is -23.2%.

For `COc1cc(SC)ccc1C(=O)N(Cc1ccccc1)c1ccccc1`, the inhibition was -4.63%.

Regarding `C/C(=C(\C#N)C(=O)NCCCN1CCOCC1)N(C)C`, the inhibition was -31.6%.

Consider `CSc1nc(-c2ccccc2)nc(C(Cl)Cl)n1`, for which the inhibition was 86.3% (active).

As for `O=C(C1=C[C@H](c2coc3ccccc3c2=O)C[C@H](OCc2ccc(CO)cc2)O1)N1CCN(Cc2ccccc2)CC1`, the inhibition was 81.9% (active).

Turning to `CSc1nnc2ccc(-c3ccc(C)cc3)nn12`, the inhibition was 0.671%.

Turning to `O=C(NC(=S)Nc1ccc(Cl)cc1Cl)C1CC1`, the inhibition is -42.6%.

For the compound `O=C(OCC(=O)N1CCN(C(=O)c2ccco2)CC1)c1c(Cl)cccc1Cl`, the inhibition is -17%.

In the case of `CS(=O)(=O)N(CC(=O)N1CCCCCC1)c1cccc(Cl)c1Cl`, the inhibition is -24.3%.

As for `COc1ccc(C2=Nn3c(nnc3-c3ccccc3OC)SC2)cc1OC1CCCC1`, the inhibition was 63.8% (active).

As to `Cc1ccc(C(=O)N/C(=C\c2ccc(F)cc2)C(=O)NCCN2CCOCC2)cc1`, the inhibition was -18.5%.

Consider `CNC(=S)N1CCN(c2ccccn2)CC1`, for which the inhibition was 2.28%.

In the case of `O=C(c1ccc(Cl)nc1)N1CCN(S(=O)(=O)c2ccc3c(c2)OCCO3)CC1`, the inhibition was -18.9%.

In the case of `CC1CCc2sc(C(=O)N/N=C/C3CCCCC3)cc2C1` (configuration not stated), the inhibition was 1.9%.

On to `CC12CCC3C(CCC4CC(=O)CCC43C)C1CC(=NO)C2=O` (configuration not stated), for which the inhibition was 52% (active).

For `Oc1ccccc1N1CCN(C(=S)NCc2ccccc2)CC1`, the inhibition was -14.6%.

Turning to `CC(=O)Nc1ccc(C(=O)OCC(=O)Nc2ccc([N+](=O)[O-])cc2C(F)(F)F)cc1`, the inhibition was -18.6%.

With `O=c1oc2ccccc2cc1-c1cn(-c2ccccc2)c(=S)[nH]1`, the inhibition is 65.9% (active).

As for `O=C(CCc1ccccc1)NCCc1cccs1`, the inhibition was -25.9%.

Source of the values: PubChem BioAssay AID488862 (Broad Institute, 2010).
